Experiment [1] is described as follows: viability loss in pontine glioma line – cell-based, SU-DIPG-XIII, MIPE4.0, CellTiter-Glo, qHTS, dose response (AID 1347061; cut-off not given, nearly all actives have AC50 up to about 37 µM;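 also: cells exposed to compound for 48 hours before readout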). The following applies: CellTiter-Glo ATP luminescence.
The nature of experiment [2]: viability loss in pontine glioma line – cell-based, SU-DIPG-XIII, MIPE5.0, CellTiter-Glo, qHTS, dose response (AID 1347064; cut-off not given, nearly all actives have AC50 up to about 23 µM;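 as to AC50: cells exposed to compound for 48 hours before the viability read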). The following applies: CellTiter-Glo ATP luminescence. On the technique in general: In ATP-based viability assays light output follows the ATP content of the culture.
In experiment [3] the target is NAD(+) hydrolase SARM1 (Homo sapiens) (UniProt Q6SZW1). The experiment can be described thus: blocking NAD cleavage by SARM1 SAM-TIR – cell lysate, NAD-Glo luminescence (AID 1508614;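 active = compound whose remaining NAD level is above about 45 nM, limit read from the data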;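 also: higher remaining NAD means stronger inhibition of SARM1 NADase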). As to conditions: SAM-TIR HEK293T lysate NADase, at 1 µM, stronger effect = higher value.
Experiment [4] in a line: growth inhibition, single agent or in combination, cell-based, chromothripsis tumors, cisplatin or BGB combos (AID 1671449; in the data active = inhibition above about 80%;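 also: cells exposed for 96 hours; 0% = vehicle DMSO and 100% = killing by high DMSO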). As to conditions: LFS_MB_P medulloblastoma cells.
A short description of experiment [5]: growth inhibition, single agent and combos, cell-based, chromothripsis tumors, cisplatin or BGB combos (AID 1671450; in the data active = inhibition above about 80%;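 also: cells exposed to compound for four days; 0% = vehicle DMSO and 100% = cell killing by high DMSO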). As to conditions: HDN33 neuroblastoma cells, stronger effect = higher value.
A short description of experiment [6]: growth inhibition, single agents and combos, ICB984, cell-based, cisplatin or BGB combos, synergistic combos for chromothripsis tumors (AID 1671451).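 Also: cells exposed for 96 hours before readout; 0% = vehicle DMSO and 100% = killing by high DMSO.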 The following applies: ICB984 medulloblastoma cells, drug combinations, stronger effect = higher value.
Experiment [7] can be described thus: growth inhibition, single agents and combos, LFS_MB_1R, cell-based, cisplatin or BGB combos, synergistic combos for chromothripsis tumors (AID 1671452; in the data active = inhibition above about 80%;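 also: cells exposed for 96 hours before readout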). As to conditions: LFS_MB_1R medulloblastoma cells, stronger effect = higher value.
A short description of experiment [8]: growth inhibition, single agents and combos, HTB85, cell-based, BGB or cisplatin IC20 combos, synergistic combos for chromothripsis tumors (AID 1671453; in the data active = inhibition above about 80%;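 also: cells exposed for 96 hours before readout; 0% = vehicle DMSO and 100% = high DMSO killing control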). As to conditions: HTB85 osteosarcoma cells, drug combinations, stronger effect = higher value.
Experiment [9] can be described thus: growth inhibition, single agents and combos, CRL2098, cell-based, BGB or cisplatin IC20 combos, synergistic combos for chromothripsis tumors (AID 1671454; in the data active = inhibition above about 80%;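 also: cells exposed for 96 h before readout; 0% = vehicle DMSO and 100% = killing by high DMSO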). As to conditions: CRL2098 osteosarcoma cells, drug combinations, stronger effect = higher value.
Experiment [10] is described as follows: growth inhibition, single agents and combos, HD-MB03, cell-based, BGB or cisplatin IC20 combos, synergistic combos for chromothripsis tumors (AID 1671455; in the data active = inhibition above about 83%;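 also: 0% = vehicle DMSO and 100% = high DMSO as cytotoxic control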). The following applies: HD-MB03 medulloblastoma cells, stronger effect = higher value.
A short description of experiment [11]: growth inhibition, single agents and combos, UWB1.289, cell-based, BGB or cisplatin combos, synergistic combos for chromothripsis tumors (AID 1671456; in the data active = inhibition above about 80%;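 also: cells exposed to compound for four days; 0% = vehicle DMSO and 100% = killing by high DMSO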). As to conditions: UWB1.289 ovarian carcinoma cells, stronger effect = higher value.
Experiment [12] is described as follows: growth inhibition, MDA-MB-436, cell-based, BGB or cisplatin combos, synergistic combos for chromothripsis tumors (AID 1671458).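 Also: cells exposed for 96 hours; 0% = vehicle DMSO and 100% = killing by high DMSO.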 As to conditions: MDA-MB-436 breast carcinoma growth inhibition, drug combinations, stronger effect = higher value.
A short description of experiment [13]: BT084 cell growth, single and combined drugs, ICGC_MB145, cisplatin and BGB IC40 combos (AID 1671461; in the data active = inhibition above about 80%;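 also: cells exposed to drugs for 96 hours; 0% = vehicle DMSO and 100% = high DMSO full killing control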). As to conditions: BT084 medulloblastoma cells, drug combinations, stronger effect = higher value.
A short description of experiment [14]: RCMB18 cell growth, single agent and combined, cisplatin and BGB IC40 combos (AID 1671462; in the data active = inhibition above about 80%;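 also: cells exposed to compound for four days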). The following applies: RCMB18 medulloblastoma cells, stronger effect = higher value.
Experiment [15] can be described thus: CRL1545 cell growth, single agent and combined, cisplatin and BGB IC20 combos (AID 1671464; in the data active = inhibition above about 80%;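 also: cells exposed to compound for 96 hours before readout; 0% = vehicle DMSO and 100% = high DMSO killing control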). As to conditions: CRL1545 osteosarcoma cells, stronger effect = higher value.
Experiment [16] can be described thus: compounds altering circadian rhythm period length – cell-based, LOPAC library, luminescence reporter (AID 2774).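 Also: values are relative to mean of DMSO wells on each plate.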 As to conditions: circadian reporter cells, at 7 µM, actives lie on both sides.
In experiment [17] the test system is Hepatitis C virus NS3 helicase. The experiment can be described thus: blockers of NS3h binding to ssDNA – biochemical, fluorescence polarization, LOPAC1280 library, primary screen (AID 687035; in the data active = inhibition above about 37%). As to conditions: Purified HCV NS3 helicase, Cy5-dT15 ssDNA binding fluorescence polarization; stronger effect = higher value; concentration not given here. (Polarisation of emitted light reports the rotation of a fluorescent probe.)

Experiment [18] is described as follows: compounds altering Cy5-DNA-NS3h complex signal – biochemical, LOPAC1280, artefact control for HCV NS3 helicase inhibitor project (AID 687037). The following applies: Cy5-DNA-NS3h complex fluorescence interference counterscreen. For orientation: A counterscreen serves to expose hits that act by an unwanted route or on another target.
The nature of experiment [19]: compounds altering HSF1 focus formation in cells – imaging, Selleck Cancer Library (AID 1347162; in the data active = plate-normalised HSF1 focus index below about 0.46). As to conditions: human cells, HSF1 nuclear foci imaging, at 10 µM; SSMD: measured here: HSF1 foci SSMD mean; cell count: measured here: cell number; plate-normalised HSF1 focus index: stronger effect = lower value.
The mark [20] stands for this setting: measured here: combination with BGB IC40, at 0.05 µM.
Where [21] appears, read: measured here: with BGB IC20 combination, at 0.5 µM.
[22] abbreviates: measured here: with cisplatin IC20 combination, at 0.5 µM.
Where [23] appears, read: measured here: combination with cisplatin, at 0.5 µM.

Inconclusive results are not listed. Activity calls are given as the source filed them. Unless noted, no rule for the calls is given here.

NAD(+) hydrolase SARM1 (Homo sapiens), sequence (Q6SZW1 whole entry, looked up): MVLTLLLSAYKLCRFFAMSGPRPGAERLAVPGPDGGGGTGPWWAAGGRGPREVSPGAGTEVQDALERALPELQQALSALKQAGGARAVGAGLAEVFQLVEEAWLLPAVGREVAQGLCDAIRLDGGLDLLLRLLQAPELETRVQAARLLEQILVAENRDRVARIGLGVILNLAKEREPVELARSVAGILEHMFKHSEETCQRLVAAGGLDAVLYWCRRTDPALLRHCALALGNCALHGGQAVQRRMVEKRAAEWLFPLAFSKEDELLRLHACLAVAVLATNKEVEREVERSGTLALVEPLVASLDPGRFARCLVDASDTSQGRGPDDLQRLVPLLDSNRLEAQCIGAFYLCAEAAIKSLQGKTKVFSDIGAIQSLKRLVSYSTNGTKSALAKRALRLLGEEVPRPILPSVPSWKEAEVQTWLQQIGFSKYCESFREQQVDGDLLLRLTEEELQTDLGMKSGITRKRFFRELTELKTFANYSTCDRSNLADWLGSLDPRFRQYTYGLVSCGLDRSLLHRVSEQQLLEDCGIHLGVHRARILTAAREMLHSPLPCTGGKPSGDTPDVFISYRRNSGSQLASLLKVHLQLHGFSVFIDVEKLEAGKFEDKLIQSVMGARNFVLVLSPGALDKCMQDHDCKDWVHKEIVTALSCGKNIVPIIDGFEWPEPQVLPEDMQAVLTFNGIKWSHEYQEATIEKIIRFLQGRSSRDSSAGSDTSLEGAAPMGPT

One may read the inhibition as the change of the read-out against control, counted positive when it falls. With `O=c1[nH]c(=O)n([C@H]2C[C@H](O)[C@@H](CO)O2)cc1C(F)(F)F`, the call in experiment [1] and in experiment [2] was inactive. In experiment [3], the remaining NAD was 10 nM (inactive). The inhibition in [4] (at 0.5 µM, stronger effect = higher value) is 36.4% (inactive); in experiment [4] (measured here: combination with BGB IC20, at 0.005 µM), -2.27%; in [4] (measured here: combination with BGB IC40, at 0.005 µM) it was -21%; in experiment [4] (setting [20]) it was -26.7%; in experiment [4] (measured here: combination with cisplatin, at 0.5 µM, stronger effect = higher value), 71.9%; in experiment [4] (measured here: combination with cisplatin, at 5 µM, stronger effect = higher value), -10%. In addition, the inhibition in experiment [5] (BGB combo, at 5 µM) is 76.1%; in experiment [5] (at 0.5 µM), -26.4% (inactive); in [5] (cisplatin combo, at 5 µM), 74.4%; in experiment [5] (setting [21]), -34.8%; in experiment [5] (setting [22]), -33.1%; in [5] (single agent, at 5 µM), 78.3%. For the same compound, the inhibition in experiment [6] (BGB IC20 combo, at 0.005 µM) was -20%; in experiment [6] (BGB IC40 combo, at 0.005 µM), -34.3%; in experiment [6] (BGB IC40 combo, at 0.05 µM), -24%; in experiment [6] (at 0.5 µM), -27.9% (inactive); in experiment [6] (cisplatin combo, at 0.05 µM) it was -27.5%; in experiment [6] (cisplatin combo, at 0.5 µM), -36.1%. In addition, the inhibition is -29.6% in experiment [6] (cisplatin combo, at 5 µM); -19.3% in [6] (measured here: 5 uM single agent, at 5 µM); -42% (inactive) in experiment [7] (at 0.5 µM); -48.3% in [7] (setting [20]); -37.1% in [7] (setting [23]); -50.8% in experiment [7] (measured here: combination with cisplatin, at 5 µM). Moreover, the inhibition is -26.4% (inactive) in experiment [8] (at 0.5 µM); -56.9% in experiment [8] (measured here: with BGB IC20, at 0.5 µM); -39.6% in [8] (measured here: with BGB IC20, at 5 µM); -12.8% in experiment [8] (measured here: with cisplatin IC20, at 0.5 µM); 1.86% in experiment [8] (measured here: with cisplatin IC20, at 5 µM); 7.02% in [8] (single agent, at 5 µM). Further, the inhibition in experiment [9] (at 0.5 µM) is -101% (inactive); in experiment [9] (measured here: combination with BGB at IC20, at 0.5 µM), -90.6%; in [9] (measured here: combination with cisplatin at IC20, at 0.5 µM) it was -100%; in experiment [10] (at 0.5 µM) it was 46.7% (inactive); in experiment [10] (measured here: combo with BGB at IC20, at 0.5 µM), 44.2%; in experiment [10] (measured here: combo with cisplatin at IC20, at 0.5 µM), 72.4%. The inhibition in experiment [11] (at 0.5 µM) was -11.1% (inactive); in experiment [11] (measured here: inhibition with BGB combination, at 0.05 µM) it was -14.4%; in [11] (measured here: inhibition with cisplatin combination, at 0.05 µM), -6.35%; in experiment [12] (at 0.5 µM), -22.5% (inactive); in [12] (measured here: BGB combination, at 0.5 µM) it was -18.8%; in experiment [12] (measured here: BGB combination, at 5 µM), 1.19%. In addition, the inhibition in experiment [12] (measured here: cisplatin combination, at 0.5 µM) is -44.6%; in experiment [12] (measured here: cisplatin combination, at 5 µM), 12.8%; in experiment [13] (at 0.5 µM), -27.4% (inactive); in [13] (cisplatin combination, at 0.5 µM) it was -13.4%; in experiment [13] (cisplatin combination, at 5 µM), -12.4%; in experiment [13] (measured here: BGB IC40 combination 0.05 uM, at 0.05 µM) it was -6.58%. In addition, the inhibition in experiment [13] (single agent, at 5 µM) was -41.3%; in experiment [14] (at 0.5 µM), -14.2% (inactive); in [14] (cisplatin combo, at 5 µM) it was -41.9%; in experiment [14] (measured here: BGB IC40 combination, at 0.05 µM), -13.9%; in experiment [14] (setting [23]), -28.5%; in [14] (single agent, at 5 µM), -39.2%. Moreover, the inhibition in experiment [15] (at 0.5 µM) is -43.3% (inactive); in [15] (setting [21]), -61.7%; in experiment [15] (setting [22]) it was -37.1%; in [15] (single agent, at 0.05 µM), -89%; in [15] (single agent, at 5 µM) it was 33.7%.

Regarding `O[C@@H](CNC[C@H](O)[C@H]1CCc2cc(F)ccc2O1)[C@@H]1CCc2cc(F)ccc2O1`, the call in experiment [1] was inactive.

As for `COC(=O)N[C@H](C(=O)N[C@@H](Cc1ccccc1)[C@@H](O)CN(Cc1ccc(-c2ccccn2)cc1)NC(=O)[C@@H](NC(=O)OC)C(C)(C)C)C(C)(C)C`, in [1], the outcome was inactive.

In the case of `COc1nc(N)nc2c1ncn2[C@@H]1O[C@H](CO)[C@@H](O)[C@@H]1O`, in experiment [1], the compound was classed as inactive. Besides, the remaining NAD in experiment [3] was 10 nM (inactive).

As to `CN1C[C@H]2c3ccccc3Oc3ccc(Cl)cc3[C@@H]2C1`, the result in experiment [1] was inactive.

In the case of `Cc1c(C)c2c(c(C)c1O)CCC(C)(COc1ccc(CC3SC(=O)NC3=O)cc1)O2` (centres undefined), the call in [2] was inactive.

The AC50 is the concentration at which the activity in the assay is half-maximal. Consider `COc1cc(NCc2ccc3nc(N)nc(N)c3c2C)cc(OC)c1OC`, for which, in [2], the concentration at half-maximal activity (AC50) was 7.42 µM (active).

Consider `C=CCc1cc(OC)c(O)c(C(=O)NCCO)c1`, for which the outcome in [1] was inactive.

With `N[C@@H](COP(=O)(O)O)C(=O)O`, in experiment [16], the period change is 0.04 h (inactive). For the same compound, in experiment [17], the inhibition was -1% (inactive). For the same compound, the fluorescence ratio (interference) in [18] was 1 (inactive). Also, the remaining NAD in [3] is 10 nM (inactive).

For the compound `Nc1cccc2c1CN(C1CCC(=O)NC1=O)C2=O` (centres undefined), in experiment [19], the SSMD was determined as 2.07, the cell count was 6670 and the plate-normalised HSF1 focus index is 1.11 (inactive).

On to `NC(=O)c1cn(Cc2c(F)cccc2F)nn1`, for which, in [17], the inhibition is -5% (inactive). Besides, the fluorescence ratio (interference) in [18] was 1 (inactive).

For the compound `Nc1cc(=O)[nH]c(N)n1`, the period change in experiment [16] is -0.06 h (inactive). Also, in [17], the inhibition is 1% (inactive). In experiment [18], the fluorescence ratio (interference) was 1.1 (inactive).

On to `C[C@]12CCC(=O)C=C1CC[C@@H]1[C@@H]2CC[C@@]2(C)[C@H]1CC[C@]2(O)C(=O)CO`, for which, in experiment [16], the period change is -0.335 h (inactive). The inhibition in experiment [17] is 0% (inactive). For the same compound, in experiment [18], the fluorescence ratio (interference) was 1 (inactive).

With `N[C@@H](CC(=O)O)C(=O)O`, in [16], the period change is 0.065 h (inactive). Moreover, the inhibition in experiment [17] was 0% (inactive). In experiment [18], the fluorescence ratio (interference) is 0.9 (inactive). The remaining NAD in experiment [3] was 10 nM (inactive).

Values taken from PubChem BioAssay.
